Laboratory results reported in the supplement of paper PMC3842684.

Assays:
[1] = test system: P. falciparum NF54-pfs16-GFP early (I-III) stage gametocytes; assay: relative % inhibition of viable gametocyte number; higher = more gametocytocidal; details: stage: early (I-III) gametocyte, incubation 72 h
How it was run: (§1)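 Compound was tested in duplicate at 5 or 0.5 µM on magnet-isolated NF54 pfs16-GFP gametocytes, taken either early (I/IIa, day 2) or late (day 8) and plated at 10% parasitaemia, 0.1% haematocrit. Incubation ran 72 h at 37°C, 5% CO2, 5% O2, followed by overnight MitoTracker Red staining and confocal imaging. Relative inhibition, based on counts of elongated GFP objects with above-cut-off MitoTracker signal, was normalised to in-plate vehicle and positive-control wells.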

[2] = test system: P. falciparum NF54-pfs16-GFP late (IV-V) stage gametocytes; assay: as above; details: stage: late (IV-V) gametocyte, incubation 72 h
How it was run: as §1

Structure (SMILES) | relative % inhibition ([1]; 0.5 µM) [%] | relative % inhibition ([1]; 5 µM) [%] | relative % inhibition ([2]; 0.5 µM) [%] | relative % inhibition ([2]; 5 µM) [%]
O=C(NCCCN1CCC(N2CCCCC2)CC1)C1=Cc2cc(Br)ccc2OC1 | 42.8 | 102 | -12.5 | 19.4
CCCc1c(C)nc2ccc(Br)cc2c1O | 4.64 | -4.44 | 25.1 | 59.8
COc1ccc(C=C2SC(=N)N(c3ccccc3OC)C2=O)cc1 | 11 | 63.6 | 0 | 67.5
OC(CNC1CCCCC1)Cn1c2ccccc2c2ccccc21 (centres undefined) | 14.8 | 66 | 49.9 | 104
O=C(NC(c1ccccc1)c1ccc2cccnc2c1O)c1ccccc1 (centres undefined) | 31.4 | 95.3 | 35.8 | 86.9
O=[N+]([O-])c1ccc(C=NNc2nc3ccccc3[nH]2)cc1 | 26.8 | 59.1 | -1.37 | -1.1
Cc1ccccc1OCCSc1nc2ccc(NC(=O)c3ccccc3)cc2s1 | 24.2 | 20.2 | 2.82 | 12.9
O=C(Nc1ccc(CN2CCOCC2)cc1)c1ccc(-c2cc(Cl)ccc2Cl)o1 | -3.41 | 20.9 | -18.1 | 21.4
O=C(Nc1cccc(C2=NCCN2)c1)Nc1cccc(C2=NCCN2)c1 | 9.97 | 6.29 | 10.7 | -30.3
CC(C)(C)c1ccc2c(c1)CN(Cc1ccc(Cl)cc1)CO2 | 9.71 | 98.4 | 27.3 | 54.6
O=C1CC(O)(C(F)(F)C(F)(F)F)Oc2ccccc21 (centres undefined) | 0.889 | 0.745 | -15.1 | 4.41
COc1ccc2nc(N)nc(C)c2c1 | 15.7 | 24.8 | 10.6 | -4.54
COc1ccccc1CNC(=O)CCn1c(=O)[nH]c2ccsc2c1=O | 16.9 | 2.5 | -0.5 | 0
CCOC(=O)C1=C(c2ccccc2)N=c2sc(=Cc3cc(C)n(-c4ccc(F)cc4)c3C)c(=O)n2C1c1cccc(OC)c1OC (centres undefined) | 14.6 | 96.5 | 50.5 | 59.1
COc1ccc(-c2nc3cc(Cc4ccc5[nH]c(-c6ccc(OC)cc6)nc5c4)ccc3[nH]2)cc1 | 48.1 | 100 | 17.1 | 103
OC1CCCCC1C1(NC(=S)Nc2ccccc2)CCCCC1 (centres undefined) | 2.55 | 71.5 | 33.8 | 90.8
